In PubChem BioAssay AID1345083 (National Center for Advancing Translational Sciences (NCATS), 2018):
Hit rate of the full screen: of about 94,000 compounds, about 6,200 (6.6%) were called active. Not shown: some 31% with an inconclusive outcome. The sample holds actives, similar compounds and a random draw of the others, so the mix is not that of the screen. Values without a mark were called inactive. The call rests on the fitted dose curve; in most records, active means well fitted inhibition curve with a large enough effect; inconclusive means small, poorly fitted or top-dose-only effect; inactive means flat fitted curve, though single readings scatter.

assay: Cytotoxic Profiling in HEK 293 Cell Line of Diverse Libraries Using Quantitative High-Throughput Screening; details: HEK 293 viability, ATP luminescence (CellTiter-Glo), 48-72 h; series mostly up to 115 µM; activity change, negative = cytotoxicity: at the top concentration; further: nearly all actives have a fitted effect of over 60% in size
In short: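 Luminescence from cellular ATP, measured with CellTiter-Glo, indicates HEK 293 viability. Cells plated at 250 cells/well are treated with compound for 48 or 72 hr at 37 degree Celsius before reagent addition.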
On the % scale 0 is the no-effect control and ±100 the full control effect; potency means the concentration at half of the fitted maximal effect.

| Compound | activity change, negative = cytotoxicity | outcome | Potency |
| --- | --- | --- | --- |
| O=c1n(CCN2CCN([S+](=O)([O-])c3ccccc3)CC2)nc2n1CCCC2 | -11.1% | – | – |
| O=C(C1Cn2cccc2C(=O)N1Cc1ccccc1)N1CCOCC1 (stereo not given) | -8.46% | – | – |
| N#Cc1ccc(CN2C[C@@H]3C[C@H]2C(=O)Nc2ccccc2O3)cc1 | – | inactive | – |
| COc1ccc(Nc2ccc3c(n2)CN(Cc2ccccc2C)C(=O)CO3)cn1 | – | – | 100 µM (active) |
| C#CCNC(=O)C[C@@H]1O[C@H](CNC(C)=O)[C@@H](O)[C@H]1O | – | inactive [at 230 µM] | – |
| O=C1[C@@H]2C[C@@H](CN2Cc2ccc3ccccc3n2)Oc2ccccc2N1Cc1ccccc1 | – | – | 44.7 µM (active) |
| C[C@@H](NC(=O)c1cccnc1)c1c(-c2ccc(F)cc2)noc1C(=O)O | 4.65% [at 172 µM] | – | – |
| Cc1cccc(-c2cnc3n[nH]c(-c4ccc5c(c4)OCO5)c3n2)c1 | – | – | 70.8 µM (active) |
| CN(C)CCNC(=O)c1nc2nc(-c3ccccc3)c(-c3cccc(F)c3)cc2n1C | – | – | 50.1 µM (active) |
| O=C(NCCc1ccccc1)C1CCCN1C(=O)c1cccc(-c2ccccn2)c1 (stereo not given) | 3.51% | – | – |
| COc1ccc(CNC(=O)[C@H]2O[C@H](CCN3CCN(C)CC3)CC[C@@H]2O)cc1 | -12% [at 172 µM] | – | – |
| Cc1nc(N2CCC(C(=O)NCc3ccc(C(C)C)cc3)CC2)cc(C(F)(F)F)n1 | – | – | 31.6 µM (active) |
| COc1ccc(-c2ccccc2C(=O)N2CCC(NC(=O)Cc3ccc(F)cc3)CC2)nn1 | – | inactive | – |
| O=C1NC2(CCN(C(=O)c3ccccn3)C2)Oc2ccccc21 (stereo not given) | -8.41% [at 172 µM] | – | – |
| O=C(NCc1ccccn1)c1ccc2nccn2c1 | – | inactive | – |
| CN1Cc2ncnc(NCc3cccs3)c2CN(c2ccccc2)C1=O | -16.5% | – | – |
| Cn1nccc1CN1CCc2nc(C3CC3)nc(-c3ccc(O)cc3)c2C1 | -11.9% | – | – |
| Cc1nn(CCO)cc1-c1c(-c2ccccc2)ncn1CC(=O)O | – | inactive | – |
| CN(C)S(=O)(=O)N1C[C@@H]2CC[C@H](C1)N(Cc1ccccc1C#N)C2 | -13.7% | – | – |
| CN(CC1CCOC1)S(=O)(=O)c1ccccc1C(F)(F)F (stereo not given) | – | inactive | – |
| COc1ccc(CN2CCC3(Cc4ccccc4CNC3=O)C2)cc1OC (stereo not given) | -18.4% | – | – |
| CCCCc1ccc(NC(=O)Cn2ccn3nc(-c4ccc(F)cc4)c(CO)c3c2=O)cc1 | -0.406% | – | – |
| O=C(NC1CCCCC1)N1CCCCCC1c1nc(-c2cccnc2)no1 (stereo not given) | -16.5% | – | – |
| CC(=O)N1CCC(N2CCC[C@H]2c2nc(-c3ccc(-c4cncnc4)nc3)no2)CC1 | -10.2% [at 172 µM] | – | – |
| O=C(NC1CCCCC1)C1CN(C(=O)c2ccccc2F)CC12CCOCC2 (stereo not given) | 0.348% | – | – |

| Compound | activity change, negative = cytotoxicity | outcome | Potency |
| --- | --- | --- | --- |
| CN1CCC(C(=O)N2CC(F)(F)C[C@H]2c2nc(C3CC3)no2)CC1 | 1.09% | – | – |
| CCN(C1CCOCC1)C1CN(C(=O)C2CCC2)C1 | -1.75% | – | – |
| O=C(c1cnccn1)N1CCC(NCc2cc3n(n2)CCCNC3)CC1 | -0.759% | – | – |
| CNC(=O)c1cc(C)nc2onc(C3CCN(C(=O)c4ccc(C)cc4)CC3)c12 | -0.605% | – | – |
| N#Cc1cccc(NC(=O)O[C@@H]2CO[C@H]3[C@@H]2OC[C@@H]3Nc2nccc(-c3ccccc3)n2)c1 | – | – | 22.4 µM (active) |
| CCOc1ccc(NC(=O)c2ccc3c(c2)N(C)C2CCCN2C3=O)cc1 (stereo not given) | -4.25% | – | – |
| Cc1cccc(-c2cccc(CN3CCC(NC(=O)Nc4ccccc4)CC3)c2)c1 | – | – | 22.4 µM (active) |
| O=C1CCN(C(=O)c2nccc3ccccc23)CCOCCN1 | -0.481% | – | – |
| O=S(=O)(Cc1cccc(F)c1)N1CCC(C2CCNC2)CC1 (stereo not given) | -18.2% | – | – |
| COc1cccc(NC(=O)c2c(OC)cc(=O)n3c2CCCC3)c1 | -19.1% | – | – |
| Cc1nc(CCNC(=O)NC2CCCC2)no1 | 0.591% | – | – |
| CSc1cccc(NC(=O)N[C@H]2C[C@@H](C(=O)N[C@@H](CCCNC(=O)CC(C)(C)C)C(N)=O)N(C(=O)CC(C)(C)C)C2)c1 | -17.2% | – | – |
| O=C(NCc1ccccc1)c1ccc2nc(-c3ccnc(Cl)c3)oc2c1 | -0.349% [at 172 µM] | – | – |
| COCCCN(CCC(=O)NCc1ccc(F)cc1)C(=O)c1cc(C)oc1C | -6.59% | – | – |
| CC(C)N1C[C@H](O)C[C@H]1c1nnc2n1CCN(C(=O)c1ccccn1)CC2 | -14.3% | – | – |
| COc1ccc(CN2CCC3(CC2)CC(=O)c2ccc(Cl)cc2O3)cc1 | – | – | 39.8 µM (active) |
| CN1CC(C(=O)NCc2ccccc2)NC1=O (stereo not given) | – | inactive [at 172 µM] | – |
| O=C(CCCc1ccccc1)Nc1ccc(-c2nnc3n2CCCC3)cc1 | -2.04% | – | – |
| CN(Cc1csc(-c2ccccc2)n1)c1cc(C2CC(O)C2)nc(N)n1 (stereo not given) | – | – | 25.1 µM (active) |
| NC1CCCCN(C(=O)c2ccc3n[nH]nc3c2)C1 (stereo not given) | -10.8% | – | – |
| CS(=O)(=O)N1CCCN(C(=O)Cc2cccc(F)c2)CCNC(=O)CC1c1ccccc1 (stereo not given) | -0.201% | – | – |
| COc1cccc(-c2ccc(CN3CCCC3C(=O)NCc3ccccc3Cl)cc2)c1 (stereo not given) | – | – | 31.6 µM (active) |
| O=C(c1ccc(CO)o1)N1CCC2(CC1)[C@H](O)C[C@@H]2OCCO | -5.07% | – | – |
| Cc1cccc(C(=O)N2C[C@@H](F)C[C@H]2C(=O)N2CCCCC2)c1 | 1.93% | – | – |
| CC(C)(C)CC(=O)Nc1ccc2c(N3CCOCC3)ncnc2c1 | -29.9% | – | – |
